The structures appear in SMILES notation.

One assay has as its system Pseudomonas 5 (Pseudomonas baetica). Kind of assay: relative growth (AUC of 72 h growth curve relative to DMSO control, dAUC) (ratio); higher = more growth (less inhibition), active = hit call of the paper. The following applies: 20 µM. An outline of the steps:
(§1)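 Relative growth (dAUC) is the spline-integrated area under the growth curve divided by the mean of the DMSO-only control wells. Cultures were isolates from Icelandic stream sediments and Silwood Park soil, plus whole sediment communities, grown to carrying capacity in Luria–Bertani medium and diluted 1:100 into 96-well plates containing each chemical at 20 µM (1% DMSO). A600 was read hourly for 72 h on a plate reader, with brief shaking before each read, and values were averaged over three biological replicates.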
In the case of `CCOc1cc(Oc2ccc(C(F)(F)F)cc2Cl)ccc1[N+](=O)[O-]`, the relative growth is 1.01 (inactive).

As for `O=C(NC(=O)c1c(F)cccc1F)Nc1ccc(OC(F)(F)C(F)OC(F)(F)F)c(Cl)c1` (centres undefined), the relative growth is 0.966 (inactive).

On to `Cc1cc(C)nc(Nc2ccccc2)n1`, for which the relative growth is 0.99 (inactive).

Take `CC(C)NC(=O)N1CC(=O)N(c2cc(Cl)cc(Cl)c2)C1=O`: the relative growth was 0.954 (inactive).

As for `Cc1nnc(-c2ccccc2)c(=O)n1N`, the relative growth is 0.987 (inactive).

For the compound `CSc1nc(NC(C)C)nc(NC(C)C)n1`, the relative growth is 1.03 (inactive).

For `C/C(=N\C#N)N(C)Cc1ccc(Cl)nc1`, the relative growth was 1.03 (inactive).

Regarding `Cc1cccc2sc3nncn3c12`, the relative growth is 1.04 (inactive).

Turning to `Fc1ccc(Oc2ccnc3cc(Cl)cc(Cl)c23)cc1`, the relative growth was 1.01 (inactive).

In the case of `COP(N)(=O)SC` (centres undefined), the relative growth was 1.1 (inactive).

Consider `COc1cc(OC)nc(NC(=O)NS(=O)(=O)c2ncccc2C(=O)N(C)C)n1`, for which the relative growth is 0.996 (inactive).

In the case of `CC[C@H]1CCC[C@H](O[C@H]2CC[C@H](N(C)C)[C@@H](C)O2)[C@@H](C)C(=O)C2=C[C@@H]3[C@@H](C=C(C)[C@@H]4C[C@@H](O[C@@H]5O[C@@H](C)[C@H](OC)[C@@H](OC)[C@H]5OC)C[C@@H]34)[C@@H]2CC(=O)O1.CC[C@H]1CCC[C@H](O[C@H]2CC[C@H](N(C)C)[C@@H](C)O2)[C@@H](C)C(=O)C2=C[C@H]3[C@@H]4C[C@H](O[C@@H]5O[C@@H](C)[C@H](OC)[C@@H](OC)[C@H]5OC)C[C@H]4C=C[C@H]3C2CC(=O)O1`, the relative growth is 1.06 (inactive).

Consider `COC(=O)N(C(=O)N1CO[C@@]2(C(=O)OC)Cc3cc(Cl)ccc3C2=N1)c1ccc(OC(F)(F)F)cc1`, for which the relative growth was 0.965 (inactive).

With `N#Cc1c[nH]cc1-c1cccc2c1OC(F)(F)O2`, the relative growth is 0.971 (inactive).

With `CC(C)N(C(=O)COc1nnc(C(F)(F)F)s1)c1ccc(F)cc1`, the relative growth is 1.01 (inactive).

Regarding `CC1(C)C(C=C(Cl)Cl)C1C(=O)OC(C#N)c1ccc(F)c(Oc2ccccc2)c1` (centres undefined), the relative growth was 1.03 (inactive).

With `Cc1c(COC(=O)[C@@H]2[C@H](/C=C(\Cl)C(F)(F)F)C2(C)C)cccc1-c1ccccc1` (racemic), the relative growth was 1.01 (inactive).

Turning to `COc1cc(C)c(C(=O)c2c(OC)ccc(Br)c2C)c(OC)c1OC`, the relative growth was 0.991 (inactive).

Turning to `CC(C)(C)C(O)(CCc1ccc(Cl)cc1)Cn1cncn1` (centres undefined), the relative growth was 0.979 (inactive).

Take `CCCC(Cn1cncn1)c1ccc(Cl)cc1Cl` (centres undefined): the relative growth is 1.01 (inactive).

With `C[C@@H]1[C@@H](c2ccc(Cl)cc2)SC(=O)N1C(=O)NC1CCCCC1`, the relative growth was 1.05 (inactive).

In the case of `O=C1C2(Cl)C3(Cl)C4(Cl)C(Cl)(Cl)C5(Cl)C3(Cl)C1(Cl)C5(Cl)C24Cl` (centres undefined), the relative growth was 1.07 (inactive).

`OC(Cc1ccccc1Cl)(Cn1nc[nH]c1=S)C1(Cl)CC1` (centres undefined): the relative growth is 0.995 (inactive).

Regarding `CC1(C)[C@H](C(=O)O[C@H](C#N)c2cccc(Oc3ccccc3)c2)[C@@H]1C=C(Br)Br`, the relative growth was 1.06 (inactive).

As for `N#Cc1c(Cl)c(Cl)c(Cl)c(C#N)c1Cl`, the relative growth is 1.01 (inactive).

For the compound `CCOc1ccc(C(C)(C)COCc2cccc(Oc3ccccc3)c2)cc1`, the relative growth was 0.991 (inactive).

On to `Cc1cc(C(F)(C(F)(F)F)C(F)(F)F)ccc1NC(=O)c1cccc(I)c1C(=O)NC(C)(C)CS(C)(=O)=O`, for which the relative growth is 0.92 (inactive).

For `N#Cc1nn(-c2c(Cl)cc(C(F)(F)F)cc2Cl)c(N)c1[S+]([O-])C(F)(F)F` (centres undefined), the relative growth is 1.01 (inactive).

Take `CNC(=O)Oc1cccc2ccccc12`: the relative growth was 1.04 (inactive).

As for `CO/N=C(/C(=O)OC)c1ccccc1CO/N=C(\C)c1cccc(C(F)(F)F)c1`, the relative growth was 0.978 (inactive).

On to `CC1(C)CON(Cc2ccccc2Cl)C1=O`, for which the relative growth is 1.06 (inactive).

For the compound `CCCN(CCC)C(=O)SCc1ccccc1`, the relative growth is 1.06 (inactive).

As to `CC[C@H](C)[C@H]1O[C@]2(C=C[C@@H]1C)C[C@@H]1C[C@@H](C/C=C(\C)[C@@H](O[C@H]3C[C@H](OC)[C@@H](O[C@H]4C[C@H](OC)[C@@H](O)[C@H](C)O4)[C@H](C)O3)[C@@H](C)/C=C/C=C3\CO[C@@H]4[C@H](O)C(C)=C[C@@H](C(=O)O1)[C@]34O)O2.CO[C@H]1C[C@H](O[C@H]2[C@H](C)O[C@@H](O[C@@H]3/C(C)=C/C[C@@H]4C[C@@H](C[C@]5(C=C[C@H](C)[C@@H](C(C)C)O5)O4)OC(=O)[C@@H]4C=C(C)[C@@H](O)[C@H]5OC/C(=C\C=C\[C@@H]3C)[C@]54O)C[C@@H]2OC)O[C@@H](C)[C@@H]1O`, the relative growth was 1.13 (inactive).

Turning to `Nc1c(Cl)c(F)nc(OCC(=O)O)c1Cl`, the relative growth was 0.947 (inactive).

Take `O=C1C=C(N(Cc2ccc(Cl)nc2)CC(F)F)CO1`: the relative growth was 0.988 (inactive).

As for `CC1(C)C(C(=O)OC(C#N)c2cccc(Oc3ccccc3)c2)C1(C)C` (centres undefined), the relative growth was 1.01 (inactive).

Take `COP(=O)(OC)OC=C(Cl)Cl`: the relative growth was 1.01 (inactive).

Another assay concerns Pseudomonas 6 (Pseudomonas sp.). The assay is described as above. The following applies: 20 µM. The method in brief: as §1
Turning to `CCOc1cc(Oc2ccc(C(F)(F)F)cc2Cl)ccc1[N+](=O)[O-]`, the relative growth was 1.12 (inactive).

Turning to `O=C(NC(=O)c1c(F)cccc1F)Nc1ccc(OC(F)(F)C(F)OC(F)(F)F)c(Cl)c1` (centres undefined), the relative growth is 0.98 (inactive).

Take `Cc1cc(C)nc(Nc2ccccc2)n1`: the relative growth was 1.03 (inactive).

As for `CC(C)NC(=O)N1CC(=O)N(c2cc(Cl)cc(Cl)c2)C1=O`, the relative growth is 0.864 (inactive).

As for `Cc1nnc(-c2ccccc2)c(=O)n1N`, the relative growth is 1.1 (inactive).

Regarding `CSc1nc(NC(C)C)nc(NC(C)C)n1`, the relative growth is 1.08 (inactive).

As for `C/C(=N\C#N)N(C)Cc1ccc(Cl)nc1`, the relative growth was 0.981 (inactive).

On to `Cc1cccc2sc3nncn3c12`, for which the relative growth is 1.1 (inactive).

`Fc1ccc(Oc2ccnc3cc(Cl)cc(Cl)c23)cc1`: the relative growth was 1.06 (inactive).

For `COP(N)(=O)SC` (centres undefined), the relative growth is 1.06 (inactive).

For `COc1cc(OC)nc(NC(=O)NS(=O)(=O)c2ncccc2C(=O)N(C)C)n1`, the relative growth is 0.943 (inactive).

Consider `CC[C@H]1CCC[C@H](O[C@H]2CC[C@H](N(C)C)[C@@H](C)O2)[C@@H](C)C(=O)C2=C[C@@H]3[C@@H](C=C(C)[C@@H]4C[C@@H](O[C@@H]5O[C@@H](C)[C@H](OC)[C@@H](OC)[C@H]5OC)C[C@@H]34)[C@@H]2CC(=O)O1.CC[C@H]1CCC[C@H](O[C@H]2CC[C@H](N(C)C)[C@@H](C)O2)[C@@H](C)C(=O)C2=C[C@H]3[C@@H]4C[C@H](O[C@@H]5O[C@@H](C)[C@H](OC)[C@@H](OC)[C@H]5OC)C[C@H]4C=C[C@H]3C2CC(=O)O1`, for which the relative growth is 1.01 (inactive).

In the case of `COC(=O)N(C(=O)N1CO[C@@]2(C(=O)OC)Cc3cc(Cl)ccc3C2=N1)c1ccc(OC(F)(F)F)cc1`, the relative growth was 0.966 (inactive).

Regarding `N#Cc1c[nH]cc1-c1cccc2c1OC(F)(F)O2`, the relative growth was 1.04 (inactive).

Turning to `CC(C)N(C(=O)COc1nnc(C(F)(F)F)s1)c1ccc(F)cc1`, the relative growth was 1.1 (inactive).

Turning to `CC1(C)C(C=C(Cl)Cl)C1C(=O)OC(C#N)c1ccc(F)c(Oc2ccccc2)c1` (centres undefined), the relative growth was 1.03 (inactive).

`Cc1c(COC(=O)[C@@H]2[C@H](/C=C(\Cl)C(F)(F)F)C2(C)C)cccc1-c1ccccc1` (racemic): the relative growth is 0.949 (inactive).

Take `COc1cc(C)c(C(=O)c2c(OC)ccc(Br)c2C)c(OC)c1OC`: the relative growth was 0.939 (inactive).

Regarding `CC(C)(C)C(O)(CCc1ccc(Cl)cc1)Cn1cncn1` (centres undefined), the relative growth was 1.05 (inactive).

For the compound `CCCC(Cn1cncn1)c1ccc(Cl)cc1Cl` (centres undefined), the relative growth was 0.993 (inactive).

As to `C[C@@H]1[C@@H](c2ccc(Cl)cc2)SC(=O)N1C(=O)NC1CCCCC1`, the relative growth was 1.13 (inactive).

On to `O=C1C2(Cl)C3(Cl)C4(Cl)C(Cl)(Cl)C5(Cl)C3(Cl)C1(Cl)C5(Cl)C24Cl` (centres undefined), for which the relative growth was 1.14 (inactive).

For the compound `OC(Cc1ccccc1Cl)(Cn1nc[nH]c1=S)C1(Cl)CC1` (centres undefined), the relative growth is 0.982 (inactive).

Take `CC1(C)[C@H](C(=O)O[C@H](C#N)c2cccc(Oc3ccccc3)c2)[C@@H]1C=C(Br)Br`: the relative growth was 1.14 (inactive).

With `N#Cc1c(Cl)c(Cl)c(Cl)c(C#N)c1Cl`, the relative growth is 1.1 (inactive).

On to `CCOc1ccc(C(C)(C)COCc2cccc(Oc3ccccc3)c2)cc1`, for which the relative growth is 1.02 (inactive).

For `Cc1cc(C(F)(C(F)(F)F)C(F)(F)F)ccc1NC(=O)c1cccc(I)c1C(=O)NC(C)(C)CS(C)(=O)=O`, the relative growth was 0.776 (inactive).

`N#Cc1nn(-c2c(Cl)cc(C(F)(F)F)cc2Cl)c(N)c1[S+]([O-])C(F)(F)F` (centres undefined): the relative growth is 0.962 (inactive).

`CNC(=O)Oc1cccc2ccccc12`: the relative growth was 1.12 (inactive).

For `CO/N=C(/C(=O)OC)c1ccccc1CO/N=C(\C)c1cccc(C(F)(F)F)c1`, the relative growth is 1.03 (inactive).

On to `CC1(C)CON(Cc2ccccc2Cl)C1=O`, for which the relative growth is 1.13 (inactive).

As for `CCCN(CCC)C(=O)SCc1ccccc1`, the relative growth is 1.13 (inactive).

Regarding `CC[C@H](C)[C@H]1O[C@]2(C=C[C@@H]1C)C[C@@H]1C[C@@H](C/C=C(\C)[C@@H](O[C@H]3C[C@H](OC)[C@@H](O[C@H]4C[C@H](OC)[C@@H](O)[C@H](C)O4)[C@H](C)O3)[C@@H](C)/C=C/C=C3\CO[C@@H]4[C@H](O)C(C)=C[C@@H](C(=O)O1)[C@]34O)O2.CO[C@H]1C[C@H](O[C@H]2[C@H](C)O[C@@H](O[C@@H]3/C(C)=C/C[C@@H]4C[C@@H](C[C@]5(C=C[C@H](C)[C@@H](C(C)C)O5)O4)OC(=O)[C@@H]4C=C(C)[C@@H](O)[C@H]5OC/C(=C\C=C\[C@@H]3C)[C@]54O)C[C@@H]2OC)O[C@@H](C)[C@@H]1O`, the relative growth was 1.04 (inactive).

As for `Nc1c(Cl)c(F)nc(OCC(=O)O)c1Cl`, the relative growth is 0.889 (inactive).

For `O=C1C=C(N(Cc2ccc(Cl)nc2)CC(F)F)CO1`, the relative growth is 1.06 (inactive).

For `CC1(C)C(C(=O)OC(C#N)c2cccc(Oc3ccccc3)c2)C1(C)C` (centres undefined), the relative growth is 1.01 (inactive).

`COP(=O)(OC)OC=C(Cl)Cl`: the relative growth was 0.982 (inactive).

The values above are taken from the supplement of paper PMC12067926.
